Reference: PubChem BioAssay AID1947 (The Scripps Research Institute Molecular Screening Center, 2009)
The campaign covered roughly 300,000 compounds. About 990 (0.33%) were called active. Many of the other results were omitted from the sample, so actives are more common in it than they were. Values without a mark were called inactive.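 Rule for the calls: active = inhibition above the screen mean inhibition plus 3 SD, computed separately per campaign (cut at about 18% in these data); inactive = the rest.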

Each compound was assayed on Fam108B (ABHD17B) serine hydrolase [Mus musculus] (assay: mouse Fam108B serine hydrolase inhibitors, primary screen, counter-screen for RBBP9 inhibitor project, biochemical, fluorescence polarization (AID 1947;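 note: inhibitors lower polarization as less probe binds the enzyme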)). Settings: recombinant Fam108B, FP-Rh probe fluorescence polarization; at 9.51 µM; hits give high values.

Compound | inhibition
COc1ccc(Nc2ncc(C(=O)N3CCN(c4ccccc4OC)CC3)c3ccccc23)cc1 | 5.14%
COc1ccc2oc(=O)c(C(=O)NCc3ccccn3)cc2c1 | 1.13%
O=C(O)COc1ccc(-c2nccc(-c3cccs3)n2)cc1 | -4.89%
COc1ccc(OC)c(Nc2nc(-c3ccc(O)c(O)c3)cs2)c1 | 20.1% (active)
Cc1ccc(NS(=O)(=O)c2ccc(N/N=C/c3ccccc3OCC(=O)O)c([N+](=O)[O-])c2)c(C)c1 | 26.5% (active)
CCC(=O)c1ccc(OCC(=O)OCC(=O)NC2CCCCCC2)cc1 | 2.33%
CN(C)c1ccc(NC(=O)CN2C3CCCC2CC(NC(=O)c2ccccc2)C3)cc1 (stereo unspecified) | -3.02%
CC(C)(C)OC(=O)NNc1c2ccccc2nc2ccccc12 | 10.9%
COc1ccc(OC)c(/C=C/C(=O)OCC(=O)Nc2ccc3c(c2)OCCO3)c1 | -4.2%
C/C=C/C(=O)Nc1ccc(N2CCN(c3ccc(C(F)(F)F)cn3)CC2)nc1 | 8.22%
CC(=O)Nc1ccc(NC(=O)CSc2ncnc3c2cnn3Cc2ccccc2)cc1 | 1.73%
C=CCNC(=O)CSc1nc2scc(-c3ccco3)c2c(=O)n1CC=C | -0.48%
CC(/C=N/NC(=O)c1ccncc1)=C\c1ccco1 | -1.58%
Cc1[nH]n(C(N)=S)c(=O)c1N=Nc1ccc(Cl)cc1Cl | 20.8% (active)
Cc1cc(C)cc(NC(=O)NCc2ccccn2)c1 | -2.47%
O=C(NCc1ccccn1)c1ccc2nc(-c3ccco3)c(-c3ccco3)nc2c1 | 39.1% (active)
O=C(CNC(=O)c1ccccc1F)c1ccc(Br)cc1 | 0.62%
O=C(COC(=O)CCCNC(=O)c1ccc(Cl)cc1)Nc1cc(Cl)ccc1Cl | 4.35%
O=C(O)CCN=C1CCc2ccccc2N1 | 9.07%
Cc1nn(-c2ccccc2)c2c1C(c1ccc(F)cc1)C(C#N)=C(N)O2 (stereo unspecified) | 4.31%
Fc1cccc(Cl)c1CSc1ccc(-c2ccco2)nn1 | -2.56%
COc1ccc(C(=O)CC(=O)C(=O)Nc2cc([N+](=O)[O-])ccc2OC)cc1 | 2.15%
COc1ccc(NC(=S)SC)cc1OC | 2.25%

Compound | inhibition
COC(=O)c1cc(-c2cccs2)nc2ccccc12 | -5.99%
CCCCCCC(=O)Nc1nc(C)c(-c2csc(Nc3cc(Cl)ccc3OC)n2)s1 | 11.8%
FC(F)(F)c1cc(-c2ccco2)nc(NCc2ccc(Cl)cc2)n1 | -10.7%
CC(=O)Nc1nc(C)c(-c2csc(Nc3ccc(S(N)(=O)=O)cc3)n2)s1 | -0.24%
O=c1cc(O)nc(SCc2ccccc2Cl)[nH]1 | -1.05%
COCCNC(=O)c1ccccc1NS(=O)(=O)c1ccc(C)c([N+](=O)[O-])c1 | -2.57%
COCCN1CCn2c(nc3cc(NS(C)(=O)=O)ccc32)C1 | 2.47%
Cc1cc(C)c(C2C3=C(Nc4c2c(C)nn4-c2ccccn2)c2ccccc2C3=O)c(C)c1 (stereo unspecified) | -5.56%
O=C(CCNC(=O)C1CCN(S(=O)(=O)c2ccccc2)CC1)NC1CC1 | -1.2%
Cc1cc(/C=N/NC(=O)c2cccnc2)c(C)n1CC(C)C | 0.13%
O=C(OCC1OC(Oc2ccc(O)cc2)C(O)C(O)C1O)c1ccccc1 (stereo unspecified) | -4.47%
O=C(NNC(=O)c1cnccc1C(F)(F)F)c1ccc(Cl)cc1 | -3.08%
CCc1ccc2ncc(C(=O)c3ccccc3)c(N3CCOCC3)c2c1 | 0.71%
CC(C)(C)C(=O)Nc1c(Br)c(C2CC2)nn1-c1ccccc1 | 1.83%
CC[N+](C)(CC)CCC[n+]1c(-c2ccccc2)c2cc(N)ccc2c2ccc(N)cc21 | 74.1% (active)
Cc1nc2scc(-c3cccs3)c2c(=O)n1N | 7.81%
c1ccc(CSc2nnc(-c3ccco3)c(-c3ccco3)n2)cc1 | 19.7% (active)
CC(O)c1ccc(OCCN(C)c2ccccn2)cc1 (stereo unspecified) | 8.79%
Nc1ccc2nc3c(=O)[nH]c(=S)[nH]c3nc2c1 | 29.3% (active)
CC(C)N1CCC(N2CCN(Cc3cccnc3)CC2CCO)CC1 (stereo unspecified) | 1.03%
O=[N+]([O-])c1cc(Cl)cc(/C=N/NC(=S)Nc2cc(S(=O)(=O)N3CCOCC3)ccc2Cl)c1O | 49.6% (active)
Cn1cnnc1Sc1ccc(S(C)(=O)=O)cc1[N+](=O)[O-] | 0.49%
Cc1ccc(-n2ncc3c(=O)n(-c4ccc(C)c(C)c4)c(-c4ccco4)nc32)cc1 | -5.3%

Compound | inhibition
O=C(Nc1ccc2ccccc2c1)Nc1ccc2snnc2c1 | -25.9%
COc1ccc2nc(NC(=O)c3ccc(Br)s3)sc2c1 | -2.97%
CCC(=O)Nc1cccc(C2=NOC3(C2)C[C@@H](C(N)=O)N(C(=O)c2cc([N+](=O)[O-])cc([N+](=O)[O-])c2C)C3)c1 (stereo partly specified) | 3.54%
CCCCC(=O)Nc1nc(C)c(-c2csc(Nc3ccc(Cl)cc3)n2)s1 | 20.4% (active)
CCc1ccccc1N1CN(Cc2ccco2)CNC1=S | -2.75%
CC(/C=N/NC(=O)c1cc(-c2ccc3ccccc3c2)n[nH]1)=C\c1ccco1 | -15.2%
Clc1ccccc1CSc1nnc(-c2ccco2)c(-c2ccco2)n1 | 18.8% (active)
COc1ccc(N2CC(C(=O)NCCN3C(=O)S/C(=C\c4cccnc4)C3=O)CC2=O)c(OC)c1 (stereo unspecified) | 65.4% (active)
COc1ccc(C)cc1S(=O)(=O)NCCc1ccccc1 | 1.15%
Cc1nc2ccccc2nc1N/N=C/c1ccc(O)cc1O | 5.03%
CC(C)(C)NC(=O)NC(=O)COC(=O)Cc1ccc(Cl)cc1Cl | -3.17%
Cc1cc(=O)oc2c3c(cc(OCC(=O)NCc4ccccn4)c12)OC(C)(C)CC3 | -1.76%
CC(=O)Nc1ccc(NC(=O)CC2CCCC2)cc1 | 3.46%
Cc1ccc(NS(=O)(=O)c2ccc(C)c(NC(=O)COc3ccc4ccccc4c3)c2)c(C)c1 | -29.8%
O=C(CCCN1C(=O)/C(=C/c2cccs2)SC1=S)Nc1ccc(O)cc1 | -3.39%
Cc1cccc(COc2ccccc2/C=N/Nc2ccc([N+](=O)[O-])cc2)c1 | 23% (active)
O=C(CCCn1c(SCC(=O)c2ccc(F)cc2)nc2ccccc2c1=O)NCc1ccco1 | -1.64%
CC(C)C(=O)N1CCC2(CC1)Oc1ccc(F)cc1C(=O)C21CC(c2ccccc2)=NO1 (stereo unspecified) | 1.14%
COc1ccc(Nc2nc(-c3cccnc3)nc3ccccc23)cn1 | -1.81%
COc1cccc(C(=O)N2CCC(n3nccc3NC(=O)C3CCOC3)CC2)c1 (stereo unspecified) | 5.08%
Oc1ccc(C2Nc3cccc4cccc(c34)N2)cc1 | 44.7% (active)
CC1(C)C2CCC1(C)C(OC(=O)c1ccc(O)cc1)C2 (stereo unspecified) | -4.06%
Cc1nc(NC(=O)c2cccc(Cl)c2)sc1-c1csc(Nc2cccc(Cl)c2)n1 | 61.2% (active)

Compound | inhibition
CN(C)C(=O)c1cccn(Cc2cccc(C(F)(F)F)c2)c1=O | 0.5%
CS(=O)(=O)N1CCCC(C(=O)Nc2ccccc2C(F)(F)F)C1 (stereo unspecified) | -3.11%
N=C1C(=O)OCC1c1ccccc1NC(=O)CN1CCCCC1 (stereo unspecified) | -3.29%
CCCC(=O)Nc1ccc2c(c1)nc(CCNC(=O)c1ccco1)n2C | 3.43%
Cc1ccc(C2Nc3cccc4cccc(c34)N2)cc1 | 10.3%
O=C(N/N=C/c1cccnc1)c1cc2ccccc2cc1O | 3.37%
Cc1cc(C)c2c(Cn3ccnc3)cc(=O)oc2c1 | -0.08%
O=C(CN1CCN(c2ccc(O)cc2)CC1)Nc1cc(S(=O)(=O)N2CCOCC2)ccc1Cl | 1.19%
c1ccc2c(-c3nn4nnnc4c4ccccc34)cccc2c1 | 3.27%
O=C(O)c1cccc(N2C(=O)Nc3ccccc3N2O)c1 | 0.58%
CC(C)(C)C(=O)OCc1nc(-c2ccc(O)c(O)c2)cs1 | -1.7%
COc1ccc(-c2csc(-c3cccs3)n2)cc1OC | 3.25%
CCC(C)N(C(=O)COC(=O)c1nc(Cl)ccc1Cl)C1CCS(=O)(=O)C1 (stereo unspecified) | 4.9%
COc1c(F)c(F)c(-c2csc(N)n2)c(F)c1F | 2.83%
Cc1cc(-c2csc(N)n2)c(C)n1Cc1ccccc1 | 1%
COC/C=C/C1=CC2=CC(=O)C(C)(OC(=O)CCC(=O)OC)C(=O)C2=CO1 (stereo unspecified) | 8.02%
O=C(N/N=C/c1cc(Cl)cc([N+](=O)[O-])c1O)C(O)(c1ccccc1)c1ccccc1 | 7.58%
O=C(CCn1c(SCC(=O)c2ccccc2)nc2ccccc2c1=O)NCc1ccc(F)cc1 | 27.5% (active)
COc1cc(NC(=O)COC(=O)c2cnc(C)cn2)c(C)cc1[N+](=O)[O-] | -0.2%
O=C(COc1ccccc1)Nc1nonc1NC(=O)COc1ccccc1 | -1.87%
COc1ccc(N2CCN(S(=O)(=O)c3cc4c5c(c3)C(C)C(=O)N5CCC4)CC2)cc1 (stereo unspecified) | 2.45%
C/C(=C\c1ccco1)C1Nc2cccc3cccc(c23)N1 | 18.5% (active)
